The values that follow come from PubChem BioAssay (NCATS).

Inconclusive results are not listed. A number with no mark means an inactive call. Active and inactive are the calls of the source. The call rests on the fitted dose curve; in most records, active means well fitted cell-killing curve with a large enough effect; inconclusive means small, poorly fitted or top-dose-only effect, or effect the other way; inactive means no such curve, though single readings can be large or run the other way.
Potency means the concentration at half of the fitted maximal effect.

The assay in a line: Viability qHTS for spleen associated tyrosine kinase inhibitor (SYKi) drug resistant MV4-11 cells (AID 1963824). Further: nearly all actives have a fitted effect of over 35% in size. The following applies: SYKi-resistant MV4-11 viability, CellTiter-Glo, 72 h; series mostly up to 45 µM. The essentials:
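CellTiter-Glo luminescence, read 10 min after reagent addition, reports viability after a 72 hr compound exposure. Cells are an MV4-11 line made resistant to SYK inhibition, seeded at 500 per well onto compound-containing plates.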
Turning to `COC(=O)[C@]1(C)CCC[C@@]2(C)C(=O)CC[C@H]3C(=O)C=C(CC[C@@H]21)C3O` (stereo not given in full), the Potency entry was “inactive”.

Regarding `CC1CCC2(C(=O)OC3OC(CO)C(O)C(O)C3O)CCC3(C)C(=CCC4C5(C)CCC(O)C(C)(CO)C5CCC43C)C2C1(C)O` (stereo not given), the Potency result was “inactive”. On the same count and under the same terms, as for `CNC(=O)c1ccccc1Nc1cc(Nc2ccc(N3CCOCC3)cc2OC)ncc1C(F)(F)F`, the figure is 0.326 µM (active). With `C/C=C(/C)C(=O)OC1C=C2C3C(C)C(C)C(OC(=O)C(C)C(C)O)CC3(C)CCC2(C)C2(C)CC(OC(C)=O)C3C(C)(C)C(O)C(=O)CC3(C)C12` (stereo not given), the Potency was 4.32 µM (active).

Consider `CCOc1ccc2nc(SCCN3CCOCC3)[nH]c2c1`, for which the Potency entry is “inactive”. On the same count and under the same terms, next, `COc1ccccc1Oc1c(NS(=O)(=O)c2ccc(C)cn2)nc(-c2ccncc2)nc1OC`: “inactive”; `COC1CC/C=C(\C)C(=O)Nc2cc(O)cc(c2)CC(C)CC(OC)C(O)C(C)/C=C(\C)C1OC(N)=O` (stereo not given): 0.632 µM (active); `Cc1nc2sccn2c(=O)c1CCN1CCC(=C(c2ccc(F)cc2)c2ccc(F)cc2)CC1`: 11.9 µM (active). On to `C[C@@H]1O[C@@H](O[C@H]2[C@H](OC(=O)[C@]34CCC(C)(C)C[C@H]3C3=CCC5[C@@]6(C)C[C@H](O)[C@H](O[C@@H]7O[C@H](CO)[C@@H](O[C@@H]8O[C@H](CO)[C@@H](O)[C@H](O)[C@H]8O)[C@H](O)[C@H]7O)[C@@](C)(CO)C6[C@H](O)C[C@@]5(C)[C@]3(C)C[C@H]4O)OC[C@H](O)[C@@H]2O)[C@H](O)[C@H](O)[C@H]1O[C@@H]1OC[C@@H](O)[C@H](O[C@@H]2OC[C@](O)(CO)[C@H]2O)[C@H]1O` (stereo not given in full), for which the viability, % of control is 108% [at 9.25 µM]. Regarding `C/C=C1\[C@H](O[C@@H]2O[C@H](CO)[C@@H](O)[C@H](O)[C@H]2O)OC=C2C(=O)OCCc3ccc(O)c(c3)Oc3ccc(cc3)CCOC(=O)C[C@H]21`, the Potency is 3.85 µM (active). Still for that read-out and setting: as for `CC(=O)O[C@@H]1C=C2[C@H](CC[C@@]3(C)[C@@]2(O)CC[C@H]2Cc4c([nH]c5ccccc45)[C@@]23C)O[C@@H]1C(C)(C)O`, the figure is 8.93 µM (active); as for `CC1(C)CC23[C@@H]4CC(=O)[C@@H]2COC(=O)[C@@H]3CC[C@H]41`, 1.64 µM (active). The same measure, in the same setting: next, `CC(C)(C)n1nc(-c2cccc3ccccc23)c2c(N)ncnc21`: 14.6 µM (active).

With `CC(C)S(=O)(=O)NC[C@H](C)c1ccc(NC(=O)c2cc(F)cc(F)c2)cc1`, the Potency was 14.6 µM (active). `C=C(C)C1Cc2cc(C(=O)OC3OC(CO)C(O)C(O)C3O)ccc2O1` (stereo not given): the Potency result is “inactive”. Same read-out and setting: next, `CC1(C)CCCC2(C)C3=C(C(=O)OC3O)C(O)CC12` (stereo not given): “inactive”; `CC(=O)OC1CC2C(C)(C)C(=O)C=CC2(C)C2CC(=O)C3=C(CCC3C3=CC(O)OC3=O)C12C` (stereo not given): 11.2 µM (active). On to `COc1ccc2c(c1O)OC(C)(C)c1c-2ccc2c1C(=O)N(c1ccc(C(=O)c3ccccc3)cc1)C2=O`, for which the Potency entry is “inactive”. Same read-out and setting: as for `NS(=O)(=O)Nc1ncnc(OCCOc2ncc(Br)cn2)c1-c1ccc(Br)cc1`, the figure is 14.6 µM (active); as for `O=S(=O)(Nc1ccc(C(O)(C(F)(F)F)C(F)(F)F)cc1)c1cccs1`, 16.4 µM (active); as for `C=CCc1ccc(O[C@@H]2O[C@H](CO)[C@@H](O)[C@H](O)[C@H]2O)c(O[C@@H]2O[C@H](CO)[C@@H](O)[C@H](O)[C@H]2O)c1`, “inactive”. On the same count and under the same terms, as for `CC(C)CCNC(=O)c1ccc2c(c1)nc(Nc1n[nH]c3ccc(-c4ccccc4OC(F)(F)F)cc13)n2C1CCC(O)CC1` (stereo not given), the figure is 16.4 µM (active). Still for that read-out and setting: as for `COC(=O)c1ccnc(-c2cc(C(=O)NCCc3ccccc3)ccn2)c1`, the entry is “inactive”; as for `CC(C)=CCc1c(O)cc2oc3cc(C)cc(O)c3c2c1C`, 23.1 µM (active); as for `COC(=O)N[C@H](C(=O)N1[C@@H]2CC[C@@H](C2)[C@H]1c1nc2ccc(-c3ccc4c(c3)C(F)(F)c3cc(-c5cnc([C@@H]6CCC7(CC7)N6C(=O)[C@@H](NC(=O)OC)C(C)C)[nH]5)ccc3-4)cc2[nH]1)C(C)C`, 3.99 µM (active). Take `NCC(CNc1nc(Nc2cccc(NC(=O)N3CCCC3)c2)ncc1I)C(=O)c1cccs1` (stereo not given): the Potency is 0.231 µM (active). In the case of `CC1(C)C[C@H]2C3=CCC4[C@@]5(C)CC[C@H](O[C@H]6O[C@H](C(=O)O)[C@@H](O)[C@H](O)[C@H]6O[C@H]6O[C@H](CO)[C@@H](O)[C@H](O)[C@H]6O[C@@H]6O[C@H](CO)[C@@H](O)[C@H](O)[C@H]6O)[C@](C)(CO)C5CC[C@@]4(C)[C@]3(C)CC[C@@]2(C)[C@H](O[C@@H]2OC[C@H](O)[C@H](OC3O[C@H](CO)[C@@H](O)[C@H](O)[C@H]3O)[C@H]2O)[C@@H]1O` (stereo not given in full), the viability, % of control was 93.8% [at 9.25 µM]. With `C[C@@H]1COCCN1c1cc(C2(S(C)(=O)=O)CC2)nc(-c2cccc3[nH]ccc23)n1`, the Potency was 0.366 µM (active). On the same count and under the same terms, as for `CC(C)O[C@@H]1O[C@H](CO)[C@@H](O)[C@H](O)[C@H]1O`, the entry is “inactive”; as for `C[C@@H]1O[C@@H](O[C@H]2[C@@H](OC(=O)[C@]34CCC(C)(C)CC3C3=CCC5[C@@]6(C)C[C@H](O)[C@H](O[C@@H]7O[C@H](CO)[C@@H](O)[C@H](O)[C@H]7O[C@@H]7OC[C@@H](O)[C@H](O)[C@H]7O)[C@@](C)(C(=O)O)C6CC[C@@]5(C)[C@]3(C)CC4)OC[C@H](O)[C@@H]2O)[C@H](O)[C@H](O)[C@H]1O[C@@H]1OC[C@@H](O)[C@H](O)[C@H]1O` (stereo not given in full), 1.38 µM (active); as for `CC(=O)C1=C(O)C2c3c[nH]c4cccc(c34)CC2C(C)(C)N(C)C1=O` (stereo not given), 23.1 µM (active). Same read-out and setting: next, `C=C1C(=O)OC2CC(C)=C(C(C)CCCOC(C)=O)C(OC(=O)CC(C)CC)C12` (stereo not given): 2.52 µM (active); `CN1CC[C@@H](c2c(O)cc(O)c3c(=O)cc(-c4ccc(C(F)(F)F)cc4Cl)oc23)[C@@H]1CO`: 18.4 µM (active). On the same count and under the same terms, as for `Cc1ccc(C)c(-c2cc(C(F)(F)F)nn2-c2ccc(S(N)(=O)=O)cc2)c1`, the figure is 14.6 µM (active); as for `COc1cc(/C=C/C(=O)OCC2OC(OC3(CO)OC(CO)C(O)C3O)C(O)C(O)C2O)ccc1O` (stereo not given), “inactive”. `C=C1C(=O)O[C@@H]2C=C(COC(C)=O)CC/C=C(\CO)CC[C@@H]12`: the Potency was 14.3 µM (active). Still for that read-out and setting: as for `CC(=O)O[C@@H]1CC[C@@]2(C)C(CC[C@]3(C)C2[C@H](O)C=C2[C@H]4[C@@H](C)[C@H](C)CC[C@]4(C)CC[C@]23C)[C@@]1(C)C(=O)O` (stereo not given in full), the figure is 7.09 µM (active); as for `Cc1c(CN2CCN(C(=O)C(C)O)CC2)sc2c(N3CCOCC3)nc(-c3cnc(N)nc3)nc12` (stereo not given), 0.366 µM (active). `CC1(C)C=Cc2c(ccc3c2[N+]([O-])=C2C3(O)CC34NC(=O)C5(CCCN5C3=O)CC4C2(C)C)O1` (stereo not given): the Potency entry is “inactive”. Consider `CC1(C)CCC2(C(=O)OC3OC(CO)C(O)C(O)C3O)CCC3(C)C(=CCC4C5(C)CCC(OC6OC(C(=O)O)C(OC7OC(CO)C(O)C(O)C7O)C(OC7OC(CO)C(O)C(O)C7O)C6O)C(C)(C)C5CCC43C)C2C1` (stereo not given), for which the viability, % of control is 109% [at 9.25 µM].
